# Shown are actives, neighbours in structure and some others; about 3% of the full set was active somewhere.
# UbGFP stabilizer = ubiquitin-GFP accumulation via proteasome inhibition; Ubiquitin-GFP reporter cells, proteasome inhibition, GFP fluorescence; response scale: untreated = 0%, 10 µM MG-132 = 100%; Potency, µM (titrated, usually from 45.9 µM), most hits filed as activators; 67,000 tested, under 10 active; AID 526; active means well fitted activation curve with a large enough effect, not every such curve was filed as active; inconclusive means small, poorly fitted or top-dose-only effect, or another doubt; inactive means no such curve, though single readings can be large or run the other way
#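 U2OS cells expressing ubiquitin(G76V)-GFP, seeded overnight in 0.5% FBS medium, then treated 4 hr at 37 C across 46 uM to 2.9 nM. GFP-positive cells counted by laser cytometry (488 ex/515 em); %activity scaled between basal and 10 uM MG-132.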
# TSHR agonist = activates the human thyroid stimulating hormone receptor; HEK293-CNG-TSHR cells (CNG channel as cAMP sensor), membrane potential dye, cAMP; Potency, µM (series often up to 57.1 µM), most hits filed as activators; 73,000 tested, 0.48% active; P16473; active means well fitted activation curve with a large enough effect in the main read-out, with a control signal flat, not every such curve was filed as active; inconclusive means small, poorly fitted or top-dose-only effect, or a change in a side signal; inactive means no such curve, though single readings can be large or run the other way; reference of the percent scale not stated here;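 further: the control signal comes from parental cells without the receptor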
# Target sequence (P16473 whole entry, looked up): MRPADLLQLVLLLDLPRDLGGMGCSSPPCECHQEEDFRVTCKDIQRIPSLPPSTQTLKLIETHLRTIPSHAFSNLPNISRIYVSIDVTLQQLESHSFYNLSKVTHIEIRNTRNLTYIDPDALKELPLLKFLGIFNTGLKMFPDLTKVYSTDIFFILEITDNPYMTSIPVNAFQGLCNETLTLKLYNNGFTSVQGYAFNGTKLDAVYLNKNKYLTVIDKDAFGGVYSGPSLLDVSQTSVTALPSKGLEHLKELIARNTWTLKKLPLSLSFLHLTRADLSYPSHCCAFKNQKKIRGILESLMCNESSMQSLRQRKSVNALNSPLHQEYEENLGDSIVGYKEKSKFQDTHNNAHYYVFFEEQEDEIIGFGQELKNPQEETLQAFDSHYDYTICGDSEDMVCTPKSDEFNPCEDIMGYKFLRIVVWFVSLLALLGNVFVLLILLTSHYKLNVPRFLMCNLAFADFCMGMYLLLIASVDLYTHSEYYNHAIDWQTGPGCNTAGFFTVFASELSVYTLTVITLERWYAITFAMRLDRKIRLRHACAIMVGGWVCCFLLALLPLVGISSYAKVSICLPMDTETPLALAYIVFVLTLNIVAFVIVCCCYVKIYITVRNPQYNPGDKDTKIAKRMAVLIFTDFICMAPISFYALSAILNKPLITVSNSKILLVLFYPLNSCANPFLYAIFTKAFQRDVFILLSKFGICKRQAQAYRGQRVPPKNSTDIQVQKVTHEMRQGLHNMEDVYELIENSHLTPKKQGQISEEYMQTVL
#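 HEK 293 cells stably expressing TSHR and a cAMP-gated CNG channel; parental CNG-only cells as counterscreen. Cells preloaded 60 min with membrane potential dye plus 100 uM RO 20-1724, then compound 30 min; fluorescence read at 590 nm.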
# HBB splice mod = alters splicing of the hemoglobin beta chain. HBB splicing reporter cell assay, activation; EGFP reporter with mutant IVS2-654 intron; response scale: normalised to 500 nM splice-correcting PNA. Potency, µM (doses to about 46.1 µM), actives largely listed as activators. 65,000 tested, 0.06% active. AID 925
#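 HeLa cells stably expressing EGFP interrupted by mutant beta-globin intron 2 (IVS2-654), 500/well in 2% FCS. Treated with compound for 2 days at 37C. Splicing correction scored as total well GFP intensity (488 nm excitation, 500-520 nm emission); 500 nM antisense PNA served as control.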
# HEK293 cAMP cs = raises cAMP in parental HEK293 cells, TSHR agonist counter-screen | parental HEK293 CNG cAMP sensor, membrane potential fluorescence | Potency, µM (titrated, usually from 57.1 µM), actives largely listed as activators | 73,000 tested, 2.5% active | AID 938; further: nearly all actives have a fitted effect of over 55% in size
#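 Parental HEK 293 cells stably expressing a cAMP-gated CNG channel were loaded with membrane potential dye containing 100 uM RO 20-1724 for 60 min. Compound added for 30 min; depolarization read as fluorescence intensity at 590 nm.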
# Epigenetic mod = epigenetic modulators derepressing GFP locus in mouse cells; mouse C127i GFP locus derepression, cytometry, 30 h; Potency, µM (highest dose often 46.1 µM); 68,000 tested, 0.09% active; AID 597
#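 Murine C127i mammary cells carrying a silenced, stably integrated CMV-driven GFP reporter were treated with compound for 30 hours at 37 C. After PBS washes, GFP-positive cells were counted by laser-scanning microplate cytometry.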
# Hits are given with their value; . = inactive; ? = inconclusive; / = no result shown; [ ] = another dose, or the depositor's remark. Unless noted, the call rests on the fitted dose curve; in most records, active means well fitted curve in the direction sought with a large enough effect; inconclusive means small, poorly fitted or top-dose-only effect, or another doubt; inactive means no such curve, though single readings can be large; an effect the other way counts as inactive or inconclusive.
SMILES,UbGFP stabilizer,TSHR agonist,HBB splice mod,HEK293 cAMP cs,Epigenetic mod
CC(C)(C)N1C(=O)[C@H]2[C@@H]3[C@H](O)C=CC(=O)[C@H]3CC[C@H]2C1=O,/,.[11.4 µM],.[9.22 µM],.[11.4 µM],/
COc1ccc(S(=O)(=O)Nc2ccc3c(c2)OCO3)cc1OC,.,.,.,.,.
COc1ccc(CN(C(=O)c2ccco2)c2ccc(Br)cc2)cc1OC,.,?,.,32µM,.
CCCCn1c(SCC(=O)c2cc(OC)ccc2OC)nc2cc(S(N)(=O)=O)ccc21,.,?,.,25µM,.
C[C@@H]1O[C@@H](O)[C@@H](O)[C@H](O)[C@H]1O,.[9.17 µM],.[11.4 µM],.[9.22 µM],.[11.4 µM],.[9.22 µM]
CCCCC[C@H](O)/C=C\[C@H]1[C@H](C/C=C\CCCC(=O)O)[C@@H](O)C[C@H]1O (tested in a mixture with another compound),.,?,.,12.6µM,.
Cc1ccc(C)n1-c1ccc(-c2nnco2)cc1,.,.,.,.,.
Nc1ncnc2c1ncn2[C@@H]1O[C@@H](COP(=O)(O)OP(=O)(O)OP(=O)(O)OP(=O)(O)OC[C@@H]2O[C@@H](n3cnc4c(N)ncnc43)[C@@H](O)[C@H]2O)[C@H](O)[C@@H]1O,.,.,.,.,.
CCCNC(=O)c1cc(-c2ccc(O)cc2)on1,.,.,.,.,.
CCCCCCCC/C=C\CCCCCCCC(N)=O,.,.,/,.,.
COc1ccc(C(=O)Nc2nc(-c3cccs3)cs2)cc1,.,?,.,?,.
O=C(c1cccc2c1-c1ccccc1/C2=N/O)N1CCCCC1,.,?,.[9.22 µM],13µM,.
Cc1cc(C)n(-c2nc(NCC3CCCO3)c3c4c(sc3n2)COC(C)(C)C4)n1 (stereo not given),/,?,.[0.369 µM],25µM,.
CCOC(=O)Cn1nnnc1C(CC)N(Cc1cc2ccc(C)cc2[nH]c1=O)C1CCCC1 (stereo not given),.,?,.,16µM,.
COc1ccc(OC2C(O)COC2/C=C/C#Cc2ccc(F)cc2F)cc1 (stereo not given),/,.[11.4 µM],.[9.22 µM],.[11.4 µM],/
Cc1cnn(-c2ccc3nnc(-c4ccc(Br)cc4)n3n2)c1,.,?,.,10µM,.
CCC1Oc2ccc(C)cc2N(CC(=O)NCc2cccc(OC)c2)C1=O (stereo not given),.,?,.,13µM,.
Cc1oc(-c2ccc(Cl)cc2)cc1-c1nn2c(-c3ccoc3C)nnc2s1,.,?,.,32µM,.
CC(=O)c1cc(-c2ccccc2)n(CC(=O)NCc2cccs2)c1C,.,?,.,16µM,.
CCOC(=O)c1c2c(n3ccccc13)C(=O)c1ccccc1C2=O,.[9.17 µM],.[11.4 µM],3.16µM,.[11.4 µM],.[9.22 µM]
CCCCOc1ccccc1NC(=O)Cn1c(-c2nonc2N)nc2ccccc21,.,?,.,6.3µM,.
COc1cccc(C2C(C)CCC3C(=O)N(C)C(C(C)C)C(=O)N32)c1 (stereo not given),/,.[11.4 µM],.[9.22 µM],.[11.4 µM],/
CN1Cc2cc(C(=O)c3cc(Cl)cc(CSc4ncccn4)c3O)cnc2NC1=O,.,16µM,.,.,.
C=CCOC(=O)C(C(=O)CC)C(NC(=O)OC)c1ccc(F)cc1 (stereo not given),/,.[11.4 µM],.[9.22 µM],.[11.4 µM],/
COc1ccccc1-c1oc2ccccc2c(=O)c1OC,.,?,/,32µM,.[9.22 µM]
SMILES,UbGFP stabilizer,TSHR agonist,HBB splice mod,HEK293 cAMP cs,Epigenetic mod
O=C(COc1ccc2c(c1)CCC2)N1CCc2ccccc21,.,?,.,25.1µM,.
COc1ccc(NC(=O)CSc2nnc(-c3ccoc3C)n2CCc2ccccc2)cc1,.,25µM,.,.,.
COc1cccc(/C=N/n2cnnc2)c1OCc1ccccc1,.,.,.,.,.
C=C(C)COc1ccc2c(C)c(C)c(=O)oc2c1OCC(=C)C,.,?,.,?,.
COc1ccc2c(c1)c(=O)oc1cc(OCC(=O)N3CCC(C)CC3)ccc12,.,?,.,?,.
Clc1ccc(OCc2nn3c(-c4ccco4)nnc3s2)cc1,.,?,.[0.369 µM],?,.
CCn1c(SCC(=O)Nc2ccccc2C(=O)OC)nnc1-c1ccoc1C,.,?,.,32µM,.
COC(=O)C1=C(C)NC(C)=C(C(=O)OC)C1c1ccc(N(C)C)cc1,.,20µM,.,.,.
O=c1n(Cc2cc3c(cc2Cl)OCO3)c(=O)n2n1CC[C@H]1/C(=N\OCc3ccccc3)[C@H]3O[C@@H]3[C@@H](O)[C@@H]12,/,.[11.4 µM],.[9.22 µM],.[11.4 µM],/
Cc1ccc2c(c1)cc(CN(Cc1cccs1)C(=O)c1ccco1)c1nnnn12,.,?,.,16µM,.
C=CCn1c(SCC(=O)c2cccs2)nc2sc(CC)cc2c1=O,.,?,.,16µM,.
Cc1ccc(-c2cc(C(=O)Nc3cc(C)on3)c3ccccc3n2)c(C)c1,.,?,.,?,/
C=CCOc1ccccc1/C=N/O,.,?,.,25µM,.
OC[C@@H]1O[C@@H](N2CCN([C@@H]3O[C@@H](CO)[C@@H](O)[C@H](O)[C@H]3O)CC2)[C@@H](O)[C@H](O)[C@H]1O,.[9.17 µM],.[11.4 µM],.[9.22 µM],.[11.4 µM],.[9.22 µM]
CC(C)Cc1nc2oc3c(N4CCN(CCO)CC4)ncnc3c2c2c1CCCC2,.,?,.,16µM,.
Cc1cc(-c2nnco2)c(C)n1-c1ccc(F)cc1,.,?,.,16µM,.
Cc1cc(C)n(-c2nc(SCC(=O)NCC3CCCO3)c3c4c(sc3n2)CCCC4)n1 (stereo not given),/,?,.[0.369 µM],25µM,.
Cc1ccc(OCc2nc(C#N)c(NCc3ccc4c(c3)OCO4)o2)cc1,.,?,/,16µM,.
COc1ccc(N(C(=O)c2ccco2)S(=O)(=O)c2cc(OC)ccc2OC)cc1,.,?,.,16µM,.
CC/C=C\CC[C@H](OC(=O)c1ccc(Br)cc1)C1=CCCCC1=O,/,.[11.4 µM],.[9.22 µM],.[11.4 µM],/
Cc1cc(N2CCN(C(c3ccccc3)c3ccccc3)CC2)n2ncnc2n1,.,?,.[1.84 µM],?,.
COC(=O)NC(/C(C(=O)OC)=C(\C)NCc1ccccc1)c1ccc2ccccc2c1 (stereo not given),/,?,.[9.22 µM],?,/
Cc1occc1C(=O)N1CCN(C(c2ccccc2)c2ccccc2)CC1,.,32µM,.,.,.
O=C(NC1CCCCC1)C(c1ccc(F)cc1)N(Cc1ccco1)C(=O)Cn1nnc2ccccc21 (stereo not given),.,?,/,16µM,.
COc1ccccc1N(CC(=O)Nc1ccc2c(c1)OCO2)S(=O)(=O)c1ccccc1,.,?,.,?,.
Cc1ccc(S(=O)(=O)N2CCC(C(=O)N3Cc4ccccc4C3)CC2)cc1,.,.,/,.,.
CCOC(=O)c1cc2sccc2n1CC(=O)N1CCc2ccccc21,.,?,/,15.8µM,.
Oc1ccccc1C(Sc1nc2ccccc2s1)Sc1nc2ccccc2s1,.[9.17 µM],.[11.4 µM],.[9.22 µM],.[11.4 µM],.[9.22 µM]
COC(=O)c1cc(CSc2nnc(NC3CCCCC3)s2)oc1C,.,?,.,13µM,.

# Screening results: PubChem, National Center for Advancing Translational Sciences (NCATS)
